# Assay outcomes: PubChem, several laboratories
# In the library only some 9.6% were active in any assay of this set; here they are far more common.
# Insulin prom up = MIN6 insulin promoter up-regulation; MIN6 insulin promoter-GFP reporter, high-content imaging; active compounds read high; AID 1625; hit rate 0.3% among 190,000; z-score at 5 µM;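 active = z-score above 3 at 5 µM with at least 500 cells counted in the well; inconclusive = wells under 500 cells, flagged as cytotoxic or low count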
# bCat KO growth = beta-catenin-lacking colon tumor cell growth suppression; HCT116 beta-catenin knockout viability, CellTiter-Glo, 60 h; active compounds read low; viability, % at 10 µM; hit rate 1.5% among 140,000; AID 818;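 active = viability at or under a set limit, the compound median less 4 SD, cut at about 6% in these data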;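 also: 0% = Hyamine 1622 control at 20 µM and 100% = untreated cell control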
# PTEN del growth = suppresses growth of cells with PTEN deletion | HCT116 PTEN-null viability, CellTiter-Glo, 60 h; active compounds read low | viability, % at 10 µM | hit rate 1.2% among 140,000 | AID 827;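 active = viability at or below a set limit, 4 SD under the median of all tested compounds, cut at about 3.7% in these data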;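 also: PTEN knockout HCT116 line with beta catenin targeted HCT116 as companion control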
# INS promoter inh = TRM-6 insulin promoter activity inhibition; TRM-6 cells (human fetal islet line), insulin promoter-eGFP reporter, imaging; reporter expression induced with tamoxifen; hit rate 0.9% among 130,000; inhibition, % at 2 µM;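 active = inhibition above the mean plus 3 SD, with well images judged a real hit on visual review, cut at about 60% in these data, passing the limit was not always enough; inconclusive = inhibition over the cutoff but images rejected on review; inactive = inhibition not above the cutoff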
# Lmaj promast = reduces viability of Leishmania major promastigotes | resazurin fluorescence viability | inhibition, % at 10 µM | hit rate 9% among 200,000; in the data active = inhibition above about 50%;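 also: promastigotes grown with compound for 44 hours at 28 °C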
# Autophagy HCS = modulators of autophagy; MEF GFP-LC3 puncta imaging; test concentration mostly 10 µM; calls only at 10 µM (by protocol); hit rate 0.98% among 190,000; AID 463193;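 active = percentage of spot-positive cells more than 3 SD above its plate mean, without a fluorescence outlier flag or 80% toxicity; inconclusive = no clear call, values can overlap the other calls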;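 also: spot-positive cell cutoff set from DMSO-treated cells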
# Starred values were filed as active, the others as inactive; i = inactive; ? = inconclusive; / = not tested or not shown; + = active, no number.
SMILES,Insulin prom up,bCat KO growth,PTEN del growth,INS promoter inh,Lmaj promast,Autophagy HCS
CCOC(=O)c1c(NC(=O)CSc2nnc(N)s2)sc(C)c1-c1ccc(C)cc1,-0.58,61.4,63.2,/,5.1,i
Nc1c(C(=O)N/N=C/c2ccccc2)cnn1-c1ccccc1,-0.6,/,/,/,/,/
Cc1nnc(N/N=C/c2cc([N+](=O)[O-])c(N3CCC(C)CC3)cc2N2CCC(C)CC2)n1N,?,18.5,18.3,-8.1,99.7*,i
CN(C)S(=O)(=O)N1CCN(c2ccc([N+](=O)[O-])c(N3CCCCC3)c2)CC1,-0.71,/,/,/,5.5,i
COCCNC(=O)CCCn1c(=O)c2cc(OC)c(OC)cc2n(CC(=O)NCCC2=CCCCC2)c1=O,-0.5,/,/,75.0*,6.3,i
COc1ccc(NC(=S)N(CCN(C)C)Cc2cccs2)cc1,0.14,/,/,/,6.7,i
O=C(O)c1ccc(Cl)c(S(=O)(=O)NCc2cccnc2)c1,0.24,/,/,/,-2.5,i
COc1ccc(N(C(=O)c2ccco2)C(C(=O)NC2CCCCC2)c2cccs2)cc1OC (configuration not stated),/,103.8,101.8,-33.3,-1.3,i
CCOCCCNC(=S)NCCCNc1nc2c(C)cc(C)cc2cc1C#N,-0.58,/,/,/,10.5,i
O=C(NCCOC(=O)c1ccc(Cl)c(S(=O)(=O)N2CCCCC2)c1)c1ccncc1,-1,101.2,88.7,-21.2,51.4*,i
CC(C)N1CCN(Cc2cc(F)ccc2-n2cccn2)CC1CCO (configuration not stated),-1.04,/,/,/,-5.5,i
FC(F)(F)c1nc2ccccc2n2c(-c3ccc(Cl)cc3)nnc12,/,4.8*,9.9,-14.3,-1.7,i
COc1ccc(NC(=O)C2CCCN2C(=O)OCc2ccccc2)cc1 (configuration not stated),-0.75,/,/,/,/,/
CN(C)C(=O)c1cn(-c2ccccc2)nc1-c1cc2ccccc2o1,/,/,/,/,4.0,i
CCC(Sc1nc2cc3c(cc2c(=O)n1Cc1ccco1)OCO3)C(=O)NCCOC (configuration not stated),0.29,102.4,99.5,-2.9,3.8,i
Cc1cc(/C=N/n2cnnc2)c(C)n1-c1ccc(OCc2ccc(F)cc2)cc1,1.33,8.6,11.9,30.3,76.6*,i
N#CC1=C(N)Oc2n[nH]c(-c3cccs3)c2C1c1ccncc1 (configuration not stated),1.15,/,/,-66.7,-6.3,i
CCOC(=O)C1(Cc2ccccc2)CCN(Cc2ccc(COC)o2)CC1,1.35,/,/,/,10.7,i
O=C(Nc1nc2ccc(S(=O)(=O)N3CCCC3)cc2s1)c1ccccn1,0.04,/,/,/,98.7*,i
COc1cc(C)c(Cl)cc1S(=O)(=O)NCCN1CCOCC1,-0.24,122.3,113.3,13.0,-2.5,i
CCOC(=O)C1CCCCN1Cc1ccc(F)c(Br)c1 (configuration not stated),1.03,88.2,87.7,/,-3.2,i
COc1ccc(Nc2c3c(nc4c(-c5ccccc5)c(C)nn24)CCC3)cc1,0.05,78.1,74.1,90.8*,29.1,i
CN(C)CCCN(C(=O)CCc1ccccc1)c1nc2ccc(F)cc2s1,-0.67,12.7,9.0,-32.3,48.2,i
Cc1nnc(N/N=C/c2ccc([N+](=O)[O-])cc2)n1N,-0.2,/,/,/,10.9,i
C=CCn1c(O)c(N=NC(=O)OC(C)(C)C)c2ccccc21,-0.43,88.4,95.5,/,0.7,i
SMILES,Insulin prom up,bCat KO growth,PTEN del growth,INS promoter inh,Lmaj promast,Autophagy HCS
COc1ccc(NC(=O)N2CCC(n3cnc4ccccc43)CC2)cc1,-1.38,/,/,/,0.6,i
N#CC1=C(N)N2C(=C(C#N)C1c1ccc(Br)cc1)Nc1ccccc12 (configuration not stated),-1.17,1.9*,2.2*,/,18.4,i
O=C(CCC1CCCC1)N1CCN(C2CCCC2)CC1,-0.58,91.7,95.8,-18.8,94.2*,i
CN(C)c1nc(-c2ccccc2)nc(-c2ccc(Cl)cc2)c1C#N,0.76,72.2,75.0,3.6,-0.9,i
CCn1c(COc2ccc(Cl)cc2)nnc1SCc1ccc(C#N)cc1,-0.39,74.9,70.9,35.7,50.9*,i
Cc1ccc(NC(=O)CSc2ccc(C(N)=O)cc2[N+](=O)[O-])cc1C,0.55,/,/,/,-0.3,i
CSc1ccc(Cl)c(C(=O)OCC(=O)NCC(C)C)c1,0.84,99.1,111.1,51.4,11.5,i
CCS(=O)(=O)N1Cc2ccccc2CC1C(=O)Nc1nc2c(C)cccc2s1 (configuration not stated),-0.03,73.0,70.1,-31.6,55.1*,i
Cc1ccccc1NC(=O)Cc1nc(CSc2nnc(-c3ccc4c(c3)OCO4)o2)cs1,/,98.1,91.6,-42.9,86.2*,i
Cc1ccc(NC(=O)CSc2nc3c(c(=O)[nH]2)CCC3)cc1C,0.17,81.1,80.2,-35.7,-0.8,i
O=C(NCCOC12CC3CC(CC(C3)C1)C2)c1cccc(Br)c1,0.03,95.5,88.1,20.8,93.7*,i
Cc1ccc(C(=O)/C=C/c2ccc(Br)cc2)o1,-0.39,2.2*,1.4*,0.0,78.9*,i
CCOc1ncccc1C(=O)OCC(=O)c1c(N)n(C)c(=O)n(C)c1=O,/,96.6,102.0,35.5,-7.1,i
c1ccc2sc(Sc3ncnc4sccc34)nc2c1,0.97,4.2*,4.1,22.1,68.6*,i
COc1ccc(Br)cc1S(=O)(=O)NCCN1CCOCC1,0.18,/,/,-17.6,1.6,i
Cc1ccc2c(c1)N(C(=O)c1ccco1)C(C)(C)c1ssc(=S)c1-2,-0.1,79.8,66.4,-77.8,97.8*,i
Cc1ccc(NS(=O)(=O)c2cc(C(=O)Nc3cccc(N(C)S(C)(=O)=O)c3)ccc2C)c(C)c1,0,82.6,77.4,-13.2,69.1*,i
COc1ccc2c(c1)CCC1C2=NN(/C(C)=C/C(C)=O)C1c1cccc(F)c1 (configuration not stated),0.05,/,/,/,3.4,i
CC(=O)Nc1ccc(/C(C)=N/Nc2nc(N3CCOCC3)nc(N3CCOCC3)n2)cc1,0,/,/,33.3,-2.9,i
CCOc1cc(CNCc2ccncc2)cc(Cl)c1OC,0.09,91.4,106.3,-25.0,88.7*,i
Cc1ccc(S(=O)(=O)N(C)c2c(C)ccc(S(=O)(=O)Nc3ccncc3)c2C)cc1,-0.08,92.7,96.9,-69.2,-5.0,i
O=C(CCCc1nc(-c2ccccc2Cl)no1)NC1CCCCC1,-0.27,109.4,104.6,-150.0,-8.2,+
CCCS(=O)(=O)c1nc(S(=O)(=O)c2ccc(C)cc2)c(NCCCN(C)C)s1,0.08,/,/,26.7,95.3*,i
COCCn1c(=O)[nH]c2cc(C(=O)Nc3cccc(F)c3)ccc2c1=O,-0.03,/,/,/,8.4,i
Cc1cc(Nc2ccc3c(c2)OCCO3)c2cccc(C)c2n1,-1.01,33.4,37.9,0.0,84.9*,i
